Among the data in PubChem BioAssay AID624169 (The Scripps Research Institute Molecular Screening Center, 2012) are activation values, retold here.

The campaign covered roughly 360,000 compounds. About 2,400 (0.67%) were called active. This is one part of a sample in which actives are shown more often than they occur. Unmarked numbers belong to inactive results.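 Rule for the calls: active = activation above a run cutoff, the mean activation of all tested compounds plus 3 SD (cut at about 14% in these data); inactive = the rest.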

Chain of 5-hydroxytryptamine receptor 2A (Mus musculus) (P35363 whole entry, looked up): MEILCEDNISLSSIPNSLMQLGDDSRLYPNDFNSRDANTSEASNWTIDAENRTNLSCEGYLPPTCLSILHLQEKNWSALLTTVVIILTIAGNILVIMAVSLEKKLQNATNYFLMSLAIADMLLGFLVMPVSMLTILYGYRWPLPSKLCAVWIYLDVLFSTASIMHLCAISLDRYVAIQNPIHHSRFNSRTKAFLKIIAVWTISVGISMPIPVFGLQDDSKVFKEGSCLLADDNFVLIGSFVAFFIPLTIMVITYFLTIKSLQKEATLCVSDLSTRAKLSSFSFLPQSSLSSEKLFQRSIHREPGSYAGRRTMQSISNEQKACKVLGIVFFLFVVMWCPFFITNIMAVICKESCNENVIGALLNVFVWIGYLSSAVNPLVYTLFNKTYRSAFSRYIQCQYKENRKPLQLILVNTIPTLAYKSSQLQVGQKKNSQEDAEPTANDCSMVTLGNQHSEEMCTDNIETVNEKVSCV

The assay has as its target 5-hydroxytryptamine receptor 2A (Mus musculus) (UniProt P35363). Put plainly: mouse Htr2a agonists via beta-arrestin recruitment, primary screen, cell-based, luminescence (AID 624169).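 Note: 0% = plate median of compound wells and 100% = 30 µM serotonin.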 To be noted: CHO-K1 mHTR2A beta-arrestin complementation, at 7.6 µM, stronger effect = higher value, percent of 30 µM serotonin response. Background: Activated receptors often draw arrestin, which recruitment assays turn into a signal.
Regarding `COc1ccccc1Nc1nnc(SC(C)C(=O)NC2CC2)s1` (stereo not given), the activation was 14.8% (active).
Under `CCCNC(=O)C1(C)CCN1C(=O)C1(c2ccccc2)CC1` (stereo not given) stands -0.58%; under `COC(=O)c1ccccc1OCC(=O)N1CCN(c2ccc(Cl)cc2)CC1`, 3.93%.
As for `COc1ccc(N(C(=O)CNC(=O)c2ccco2)C(C(=O)NCC2CCCO2)c2ccccc2)cc1Cl` (stereo not given), the figure is -3.88%; as for `C/C(=N\OCC(=O)Nc1ccc(Br)cc1)c1cccs1`, -2.57%.
Under `CC(C)COC(=O)n1c(=O)oc2ccc(S(=O)(=O)N3CCCCC3)cc21` stands 0.93%; under `COc1ccc(C(C)(C)C)cc1NC(=O)CCN1C(=O)C2CCCCC2C1=O` (stereo not given), -4.43%; under `COc1cc(OC)c(OC)cc1CN1CCN(C(=O)c2cccc3ccccc23)CC1`, 0.49%.
As for `COc1ccccc1NC(=O)c1ccc(N2CC3CC(C2)c2cccc(=O)n2C3)c(NC(=O)c2cccnc2)c1` (stereo not given), the activation was 3.35%.
Under `COC(=O)c1ccc(S(=O)(=O)NCc2ccccc2)n1C` stands -2.3%; under `Cc1cc(C)cc(C(=O)N(CCc2ccccc2)C2=CC3CCC(C2)N3C)c1` (stereo not given), -10.4%.
As to `Cc1ccc(N2C(=O)C3N=NN(CC(=O)N4N=C(c5cccc6ccccc56)CC4c4ccccc4)C3C2=O)cc1` (stereo not given), the activation is 17.6% (active).
For the compound `CC(C)Oc1ccc(Cc2n[nH]c(=S)n2Cc2ccccc2)cc1Cl`, the activation is 0.66%.
On to `Cc1ccc2[nH]cc(CCCN3C(=O)c4ccccc4C3=O)c2c1`, for which the activation was -2.51%.
Under `Cc1ccc(CN2CCN(/N=C/c3cccnc3)CC2)c(C)c1` stands -3.83%; under `CC1(Cc2cccc(C#N)c2)C(=O)Nc2ccc(-c3cccc(C(F)(F)F)c3)cc21` (stereo not given), 16.7% (active).
Consider `CCCOc1ccc(CNC(=O)C2CCN(c3nn4c(=O)cc(C)nc4s3)CC2)cc1`, for which the activation was 11%.
As for `Cc1cc(C)n(-c2ccc(NC(=O)C3CCCCN3C(=O)c3cccs3)cc2)n1` (stereo not given), the figure is -0.84%.
As for `O=S(=O)(Nc1cccc(-c2ccc(N3CCOCC3)nn2)c1)c1ccc(Cl)c(Cl)c1`, the figure is -3.29%.
Under `Cc1ccc(NC(=O)CSc2nnc(COc3ccccc3C)o2)cc1` stands 40.1% (active); under `Oc1ccccc1C1=NN(c2ccccc2)C(c2ccccc2)C1` (stereo not given), 5.22%.
As for `CCOC(=O)/C=c1\s/c(=C\c2ccccc2OC)c(=O)n1CC(=O)N1CCOCC1`, the activation is 15.6% (active).
In the case of `COC(=O)[C@]12CCCCC=C1N(Cc1ccc3c(c1)OCO3)C(=O)[C@H](CC(=O)NCc1cccs1)C2`, the activation is 7.05%.
As for `Cn1c(=NC(=O)c2cnccn2)sc2ccccc21`, the figure is -2.18%; as for `COc1ccc(NC(=O)CC2COc3ccccc3O2)c(OC)c1` (stereo not given), 2.64%.
